Screening results as filed in PubChem.
Hits are enriched below; roughly 0.92% of the tested compounds scored in any of these assays.
BLM inh-1: blocks DNA unwinding by human BLM helicase; recombinant BLM DNA unwinding, fluorescence dequenching; P54132; Potency, µM (series often up to 56.1 µM), inactives show at the highest dose activity change, negative = inhibition, actives largely listed as inhibitors; AID 2528; 350,000 tested, 0.2% active;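 also: plate controls were vehicle for no effect and no enzyme for full effect; nearly all actives have a fitted effect of over 35% in size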
Target sequence (P54132 whole entry, looked up): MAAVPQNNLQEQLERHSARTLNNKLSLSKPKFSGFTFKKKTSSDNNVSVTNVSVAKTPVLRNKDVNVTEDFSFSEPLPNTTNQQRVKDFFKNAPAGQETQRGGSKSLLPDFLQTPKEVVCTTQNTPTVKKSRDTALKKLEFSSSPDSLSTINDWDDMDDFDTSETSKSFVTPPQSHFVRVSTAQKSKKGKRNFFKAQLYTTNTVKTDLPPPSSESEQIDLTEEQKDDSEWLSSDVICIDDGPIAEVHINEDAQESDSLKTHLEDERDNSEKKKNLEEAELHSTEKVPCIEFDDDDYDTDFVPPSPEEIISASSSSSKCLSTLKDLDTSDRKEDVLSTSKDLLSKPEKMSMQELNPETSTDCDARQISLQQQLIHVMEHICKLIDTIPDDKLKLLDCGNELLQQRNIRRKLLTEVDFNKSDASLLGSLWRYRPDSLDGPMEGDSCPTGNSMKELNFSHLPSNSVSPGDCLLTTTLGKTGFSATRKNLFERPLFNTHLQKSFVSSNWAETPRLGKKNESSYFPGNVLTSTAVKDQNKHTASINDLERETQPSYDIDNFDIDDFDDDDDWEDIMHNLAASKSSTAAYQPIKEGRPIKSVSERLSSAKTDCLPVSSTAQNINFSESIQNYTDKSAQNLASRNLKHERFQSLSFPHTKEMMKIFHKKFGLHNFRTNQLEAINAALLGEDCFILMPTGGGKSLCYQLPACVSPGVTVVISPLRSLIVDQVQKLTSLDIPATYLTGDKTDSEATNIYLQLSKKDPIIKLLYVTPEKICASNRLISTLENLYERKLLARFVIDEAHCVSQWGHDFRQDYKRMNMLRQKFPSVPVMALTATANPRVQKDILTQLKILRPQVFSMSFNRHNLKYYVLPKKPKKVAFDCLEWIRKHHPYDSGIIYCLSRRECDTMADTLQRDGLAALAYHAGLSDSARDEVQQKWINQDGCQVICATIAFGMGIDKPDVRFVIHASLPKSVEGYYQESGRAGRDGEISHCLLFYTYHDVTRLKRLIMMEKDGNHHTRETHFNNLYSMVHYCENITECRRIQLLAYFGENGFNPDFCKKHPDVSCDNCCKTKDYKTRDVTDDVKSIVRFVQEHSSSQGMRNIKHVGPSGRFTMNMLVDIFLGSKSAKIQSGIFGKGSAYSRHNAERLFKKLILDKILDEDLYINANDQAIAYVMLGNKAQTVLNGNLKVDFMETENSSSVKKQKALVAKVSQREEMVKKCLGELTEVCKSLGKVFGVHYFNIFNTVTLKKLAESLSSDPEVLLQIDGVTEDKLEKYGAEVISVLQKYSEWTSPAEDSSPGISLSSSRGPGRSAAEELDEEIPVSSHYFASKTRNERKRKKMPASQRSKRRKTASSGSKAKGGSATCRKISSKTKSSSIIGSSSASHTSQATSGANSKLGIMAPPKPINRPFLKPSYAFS
APEX1 inh: APE1 (human) endonuclease inhibition. recombinant APE1, TAMRA/BHQ-2 abasic DNA cleavage fluorescence. AID 2517. Potency, µM (titrated, usually from 65.8 µM), without a hit: at the highest dose activity change, negative = inhibition, usual class: inhibitors. 350,000 tested, 0.35% active;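 also: plate controls were vehicle for no effect and reference inhibitor for full effect; nearly all actives have a fitted effect of over 55% in size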
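APE1 at 0.75 nM final was preincubated with compound 15 min at room temperature, then 50 nM double-stranded THF abasic-site substrate (5'-TAMRA/3'-BHQ-2) was added. Fluorescence (ex 525/em 598 nm) was read kinetically; third-minus-first read gave activity.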
RECQ1 inh-1: blocks DNA unwinding by human RECQ1; P46063; RECQ1 DNA unwinding, red fluorescence kinetic read; Potency, µM (highest dose often 57.3 µM), for inactives: at the top dose activity, negative = inhibition, most hits filed as inhibitors; 240,000 tested, 0.54% active; AID 2549;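 also: plate controls were vehicle for no effect and no enzyme for full effect; nearly all actives have a fitted effect of over 30% in size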
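RECQ1T1 50 nM; forked duplex (20 bp + 30-nt ss tails) 200 nM, ATP 2 mM final; pH 8.0, 2 mM MgCl2, 2.5 ug/ml poly(dI-dC); 15 min compound preincubation; discontinuous kinetic read over 2 h at RT.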
L3MBTL1 inh: L3MBTL1 (human) inhibition. Potency, µM (series often up to 57.1 µM), for inactives: at the highest dose activity, negative = inhibition, most hits filed as inhibitors. AlphaScreen L3MBTL1–H3K9me1 peptide binding. 230,000 tested, 0.66% active; also: nearly all actives have a fitted effect of over 60% in size
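Displacement of a biotinylated histone H3(1-15) peptide monomethylated at Lys9 (75 nM) from L3MBTL1 (50 nM) was measured by AlphaScreen after a 30 min room-temperature compound incubation; cefsulodin titration served as intraplate control.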
WRN inhibitor: blocks human WRN helicase | Q14191 | 360,000 tested, 0.46% active | Potency, µM (highest dose often 114 µM), without a hit: at the top dose activity change, negative = inhibition, hits mostly inhibitors | WRN helicase unwinding, fluorescent forked duplex, kinetic; also: nearly all actives have a fitted effect of over 55% in size
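Kinetic red-fluorescence monitoring (525/598 nm) tracks WRN helicase activity after 100 nM fluorophore-quencher forked duplex and 2 mM ATP are added to 20 nM enzyme pretreated 15 min at room temperature with compound.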
BLM inh-2: confirmation of inhibitors of human Bloom syndrome helicase BLM. shares compounds with BLM inh-1. AID 2585. 220 tested, 40% active. BLM DNA unwinding, fluorescence quenching, biochemical. Potency, µM, for the others: max response, negative = inhibition, actives largely listed as inhibitors;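 also: strand separation dequenches TAMRA so unwinding raises red fluorescence; series mostly up to about 69 µM; nearly all actives have a fitted effect of over 45% in size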
RECQ1 inh conf: confirmation of human RECQ1 helicase inhibitors; shares compounds with RECQ1 inh-1; RECQ1 helicase DNA unwinding, fluorescence; Potency, µM (highest dose often 229 µM), for the others: at the top dose activity change, negative = inhibition, most hits filed as inhibitors; 610 tested, 28% active; AID 2708; also: nearly all actives have a fitted effect of over 45% in size
ADP FP counter: counter-screen for RECQ1 inhibitors: ADP displacement; ADP fluorescence polarization displacement counterscreen; 530 tested, 27% active; Potency, µM (doses to about 228 µM), inactives show top-dose activity change, negative = inhibition, usual class: inhibitors; shares compounds with RECQ1 inh-1; also: nearly all actives have a fitted effect of over 45% in size
RECQ1 inh-2: confirmation of human RECQ1 helicase inhibitors; recombinant RECQ1 DNA unwinding, red fluorescence; 1,100 tested, 15% active; Potency, µM (doses to about 119 µM), without a hit: at the top dose activity, negative = inhibition, hits mostly inhibitors; shares compounds with RECQ1 inh-1; also: nearly all actives have a fitted effect of over 50% in size
Active calls of the source: *; i = inactive; ? = inconclusive; . = not tested or not shown; ! = not active in a repeat; [ ] = remark or other dose. Calls follow the shape of the dose curve; as a rule, active = well fitted curve in the direction sought with a large enough effect; inconclusive = small, poorly fitted or top-dose-only effect, or another doubt; inactive = no such curve, though single readings can be large; an effect the other way counts as inactive or inconclusive. Unless noted, % is scaled to controls: 0 for no effect and ±100 for the full control effect; potency is read from the fitted curve at half-maximal effect.

SMILES	BLM inh-1	APEX1 inh	RECQ1 inh-1	L3MBTL1 inh	WRN inhibitor	BLM inh-2	RECQ1 inh-2	others
COc1cccc(OC)c1-c1nn2c(-c3cc(-c4ccccc4)n[nH]3)nnc2s1	28µM*	?	11µM*	-29%	40µM*	?	.	ADP FP counter=91%[91.9 µM]
CCOc1ccc2[nH]c(=O)c(C(c3nnnn3Cc3ccco3)N3CCN(C)CC3)cc2c1 (stereo unspecified)	1.1µM*	?	7.1µM*	-25%	4%	3%	4%	RECQ1 inh conf=24%[114 µM];ADP FP counter=45µM*
O=C1N/C(=C/c2ccsc2)C(=O)N1c1ccccc1	4%	6%	i	-3%	12%	.	.
[O-][n+]1ccccc1SSc1cccc[n+]1[O-]	0%	.	.	.	.	.	.
CC(C)(C)n1ncc2c(=O)n(Cc3ccccc3C#N)cnc21	.	0%	.	.	.	.	.
S=c1[nH]nc(-c2ccccn2)n1/N=C/c1ccccc1	4%	17%	i	?	4%	.	.
Cc1ccc(/C=C2/SC(=O)NC2=S)o1	-12%	13µM*	18µM*	.	40µM*	.	?	RECQ1 inh conf=13%[114 µM];ADP FP counter=35µM*
Cc1cccc(N2CCC(N3CCN(C4CCCCC4)C(CCO)C3)CC2)c1C (stereo unspecified)	14µM*	22µM*	?	16µM*	0%	7%	-13%
O=c1[nH]nc(CNc2ccc(O)cc2)c2ccccc12	35µM*	?	14µM*	.	-19%[57.1 µM]	-3%	-8%	RECQ1 inh conf=15%[114 µM];ADP FP counter=40µM*
O=C(/C=C\c1ccco1)c1ccc(NC(=O)c2ccco2)cc1	20µM*	?	?	11µM*	?	-6%	?
COc1ccccc1CNc1nc(-c2ccc(N(C)C)cc2)nc2ccccc12	14µM*	-2%	?	.	.	23µM*	-2%
COc1ccc(/C(C)=N/Nc2ccc(F)cc2F)c(O)c1	-5%	0%	-2%	24%	-2%	.	.
Cc1ccc2nc(NC(=O)CCCc3nc4ccccc4s3)sc2c1	-7%	13%	-13%	.	-24%	.	.
Oc1ccc(NCc2cccc(OCc3ccc(F)cc3)c2)cc1	14µM*	5%	?	?	8%	?	-18%
Cc1noc(C)c1COc1ccc(C(=O)NCc2ccccn2)cc1	-1%	-1%	0%	.	0%	.	.	RECQ1 inh conf=4%;ADP FP counter=?
O=C(O)CCCCCN1C(=O)/C(=C\c2cn(-c3ccccc3)nc2-c2cccs2)SC1=S	16µM*	-1%	-9%	?	-16%[11.6 µM]	32µM*	.	RECQ1 inh conf=2%[69.1 µM]
CN1CCN(c2ncc3nc(CCc4ccccc4)c(=O)n(C)c3n2)CC1	-4%	5%	i	.	.	.	.
COC(=O)c1ccc(COc2ccc(/C=C(\C#N)c3nc4ccccc4[nH]3)cc2OC)o1	14µM*	-6%	?	4%	?	?	79µM*
O=C(CSc1nnc(-c2ccco2)n1Cc1ccccc1)c1ccc(F)cc1	-13%	1%	?	-22%	-17%	.	-17%
Cc1nc2ccc(C(=O)Nc3cccc([N+](=O)[O-])c3)cc2s1	-2%	-9%	?	-1%	-20%	.	-6%
